From PubChem BioAssay (Tox21)
Results filed as inconclusive are left out. Calls of active or inactive are those of the source. Unless noted, the call rests on the fitted dose curve; in most records, active means well fitted curve in the direction sought with a large enough effect in the repeat runs; inconclusive means weak or mixed curves; inactive means no such curve, though single readings can be large; an effect the other way counts as inactive or inconclusive.

Assays:
[1] = biological target: Thyrotropin receptor (Homo sapiens) (UniProt P16473); assay: qHTS assay to identify small molecule agonists of the thyroid stimulating hormone receptor (TSHR) signaling pathway (AID 1224843; calls by dose curve; further: nearly all actives have a fitted effect of over 45% in size)
Summary of the method: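 TSHR-expressing HEK293 cells (800 per well) were exposed to compounds for 30 min at room temperature. cAMP was then detected by HTRF competition with cAMP-d2 and anti-cAMP cryptate, read after 1 h at room temperature. Fifteen concentrations, triplicate.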

[2] = qHTS assay to identify small molecule agonists of the hypoxia (HIF-1) signaling pathway - cell viability counter screen (AID 1224844; calls by dose curve; further: nearly all actives have a fitted effect of over 50% in size)
Summary of the method: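 HRE-bla ME-180 cells in medium with 0.5% dialyzed FBS were preincubated 5 hrs at 37C, exposed to compounds for 17 hrs, then viability was read as CellTiter-Glo luminescence after 30 min at room temperature, in the reporter wells.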

[3] = qHTS assay to identify small molecule agonists of H2AX (AID 1224845; active means well fitted activation curve with a large enough effect in the signal ratio in the repeat runs, not every such curve was filed as active; the % refers to the signal ratio)
Summary of the method: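 Wild-type CHO-K1 cells plated overnight, then exposed 3 hr at 37C to compounds at 15 concentrations (0.76% DMSO). Lysed, then HTRF anti-pH2AX(S139)-cryptate/anti-H2AX-d2 detection after 24 hr at room temperature; emissions 665 and 620 nm.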

[4] = qHTS assay to identify small molecule agonists of H2AX - cell viability counter screen (AID 1224847; calls by dose curve; further: top concentration of the series differs between compounds; nearly all actives have a fitted effect of over 30% in size)
Summary of the method: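 After overnight plating of 1000 CHO-K1 cells per well, a 15-concentration compound series was applied for 3 hr at 37C. Luminescence from CellTiter-Glo, read following 30 min at room temperature, reflected cell viability.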

[5] = qHTS assay to identify small molecule antagonists of the estrogen related receptor (ERR) signaling pathway from Tox21 library (AID 1224848); further: nearly all actives have a fitted effect of over 50% in size; further: potency means the concentration at half of the fitted maximal effect
Summary of the method: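 Cells: ERR line, 2,000/well; 6 h preincubation 37 C/5% CO2. Cpd in DMSO via pin tool; 18 h, 37 C. ONE-Glo, 30 min RT, luminescence.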

[6] = qHTS assay to identify small molecule agonists of the estrogen related receptor (ERR) signaling pathway from Tox21 library (AID 1224849; calls by dose curve; further: nearly all actives have a fitted effect of over 15% in size); conditions: ERR reporter cell line, ONE-Glo luciferase, 18 h; at 92.4 µM (top of the series) unless noted
Summary of the method: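 ERR reporter cell line (NTP) seeded, rested 6 h at 37 C/5% CO2, then pinned with Tox21 compounds in DMSO. After 18 h at 37 C, ONE-Glo luciferase luminescence was read following 30 min at room temperature.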

[7] = qHTS RealTime-Glo MT Cell Viability Assay in HepG2 cells - 24 hour (AID 1224867); further: nearly all actives have a fitted effect of over 50% in size
Summary of the method: (§1)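 Tox21 10K library screened in qHTS format on HepG2 cells carrying RealTime-Glo reagents. Compounds were added after a 5 h preincubation, and the luminescent signal from continuous culture was measured repeatedly during 40 h treatment.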

[8] = A CellTox Green Cytotoxicity Assay to monitor cytotoxicity in HEK293 cells - 40 hour (AID 1224871); further: nearly all actives have a fitted effect of over 45% in size
Summary of the method: (§2)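 HEK293 cells premixed with CellTox Green dye were seeded at 600 cells/well and left 5 h at 37 C/5% CO2 before pin transfer of 23 nL compound in DMSO. Fluorescence from dye bound to dead-cell DNA was read during 40 h treatment.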

[9] = qHTS RealTime-Glo MT Cell Viability Assay in HEK293 cells - 16 hour (AID 1224872); further: nearly all actives have a fitted effect of over 50% in size; further: potency means the concentration at half of the fitted maximal effect
Summary of the method: (§3)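 Luminescence generated by NanoLuc from substrate produced by living HEK293 cells served as the viability signal. Each value reflects the reading at its stated time point during continuous 40 h compound exposure at 37 C.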

[10] = qHTS RealTime-Glo MT Cell Viability Assay in HepG2 cells - 8 hour (AID 1224873); further: nearly all actives have a fitted effect of over 55% in size
Summary of the method: (§4)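 HepG2 cells mixed with RealTime-Glo MT reagents (NanoLuc plus cell-permeant prosubstrate) were seeded at 600 cells/well, incubated 5 h at 37 C/5% CO2, then pinned with compounds in DMSO; nonlytic luminescence tracked viability during 40 h treatment.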

[11] = qHTS RealTime-Glo MT Cell Viability Assay in HEK293 cells - 40 hour (AID 1224874); conditions: RealTime-Glo luminescence; max response: hits give low values; further: nearly all actives have a fitted effect of over 50% in size; further: potency means the concentration at half of the fitted maximal effect
Summary of the method: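 HEK293 cells mixed with RealTime-Glo reagents (NanoLuc plus cell-permeant prosubstrate) at 600 cells/well, preincubated 5 h at 37 C/5% CO2, then given 23 nL compound in DMSO. Nonlytic luminescence from viable cells was read at 0, 8, 16, 24, 32 and 40 h.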

[12] = A CellTox Green Cytotoxicity Assay to monitor cytotoxicity in HEK293 cells - 24 hour (AID 1224875); further: nearly all actives have a fitted effect of over 45% in size
Summary of the method: as §2

[13] = A CellTox Green Cytotoxicity Assay to monitor cytotoxicity in HepG2 cells - 16 hour (AID 1224876); further: nearly all actives have a fitted effect of over 45% in size
Summary of the method: (§5)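 HepG2 cells were seeded together with the CellTox Green dye at 600 cells/well, left 5 h at 37 C/5% CO2, then given compounds in DMSO. Fluorescence from dye bound to dead-cell DNA was read repeatedly over 40 h of treatment at 37 C.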

[14] = qHTS RealTime-Glo MT Cell Viability Assay in HepG2 cells - 32 hour (AID 1224877); further: nearly all actives have a fitted effect of over 55% in size
Summary of the method: as §1

[15] = A CellTox Green Cytotoxicity Assay to monitor cytotoxicity in HepG2 cells - 24 hour (AID 1224878); further: nearly all actives have a fitted effect of over 45% in size
Summary of the method: as §5

[16] = A CellTox Green Cytotoxicity Assay to monitor cytotoxicity in HepG2 cells - 40 hour (AID 1224879); further: nearly all actives have a fitted effect of over 40% in size
Summary of the method: as §5

[17] = qHTS assay to identify small molecule agonists of the hypoxia (HIF-1) signaling pathway (AID 1224846; active means well fitted activation curve with a large enough effect in the signal ratio in the repeat runs, not every such curve was filed as active; the % refers to the signal ratio)
Summary of the method: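 HRE-bla ME-180 cells (beta-lactamase reporter under hypoxia response element) were plated at 2,000 cells/well in medium with 0.5% dialyzed FBS, rested 5 hrs, then given compounds in DMSO for 17 hrs at 37C, 5% CO2. Reporter induction was read with CCF4-AM FRET substrate.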

[18] = A CellTox Green Cytotoxicity Assay to monitor cytotoxicity in HEK293 cells - 0 hour (AID 1224869); further: nearly all actives have a fitted effect of over 50% in size
Summary of the method: as §2

[19] = qHTS RealTime-Glo MT Cell Viability Assay in HEK293 cells - 32 hour (AID 1224868)
Summary of the method: as §3

[20] = qHTS RealTime-Glo MT Cell Viability Assay in HepG2 cells - 40 hour (AID 1224870); further: nearly all actives have a fitted effect of over 50% in size
Summary of the method: as §4
On the % scale 0 is the no-effect control and ±100 the full control effect.

Chain of Thyrotropin receptor (Homo sapiens) (P16473 whole entry, looked up): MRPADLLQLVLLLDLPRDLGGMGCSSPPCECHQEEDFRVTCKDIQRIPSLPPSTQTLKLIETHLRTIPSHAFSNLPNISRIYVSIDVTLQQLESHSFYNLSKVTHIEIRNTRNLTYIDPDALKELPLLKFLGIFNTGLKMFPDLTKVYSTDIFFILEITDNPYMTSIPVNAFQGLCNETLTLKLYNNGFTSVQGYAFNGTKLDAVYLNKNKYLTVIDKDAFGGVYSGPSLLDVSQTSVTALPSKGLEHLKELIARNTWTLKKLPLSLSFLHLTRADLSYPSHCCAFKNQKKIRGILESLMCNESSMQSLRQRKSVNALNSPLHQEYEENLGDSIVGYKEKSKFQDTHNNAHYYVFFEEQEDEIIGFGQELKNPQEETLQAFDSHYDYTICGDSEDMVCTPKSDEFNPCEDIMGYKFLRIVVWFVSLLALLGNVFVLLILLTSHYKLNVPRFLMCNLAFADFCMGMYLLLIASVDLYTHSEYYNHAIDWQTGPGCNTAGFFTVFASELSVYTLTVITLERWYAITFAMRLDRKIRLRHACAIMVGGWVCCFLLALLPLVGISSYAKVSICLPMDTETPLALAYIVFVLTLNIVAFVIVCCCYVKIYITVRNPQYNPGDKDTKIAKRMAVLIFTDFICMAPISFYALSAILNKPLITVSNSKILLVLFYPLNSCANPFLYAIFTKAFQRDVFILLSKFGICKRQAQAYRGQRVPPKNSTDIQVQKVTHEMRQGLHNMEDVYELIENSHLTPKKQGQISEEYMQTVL

CCn1c(=O)c2c(nc(/C=C/c3ccc(OC)c(OC)c3)n2C)n(CC)c1=O
active: Potency [5] 21100 nM | Potency [9] 1690 nM | Potency [11] 1690 nM
inactive: outcome [1] | Potency [2] | outcome [3] | Potency [4] | activity change, positive = activation [6] -35.7% [at 42.5 µM] | outcome [7] | Potency [8] | outcome [10] | Potency [12] | Potency [13] | Potency [14] | Potency [15] | Potency [16]

CCCCCCCCCCCCCCC
inactive: outcome [1] | Potency [2] | outcome [17] | Potency [4] | Potency [5] | activity change, positive = activation [6] 4.59% | outcome [7] | Potency [18] | Potency [8] | Potency [9] | outcome [10] | max response [11] 10.7% | Potency [12] | Potency [13] | Potency [14] | Potency [15] | Potency [16]

C=C(C)C(=O)NCCC[N+](C)(C)C
inactive: outcome [1] | Potency [2] | outcome [3] | Potency [4] | outcome [7] | Potency [19] | Potency [18] | Potency [20] | Potency [8] | max response [11] 0.623% | Potency [12] | Potency [13] | Potency [14] | Potency [15] | Potency [16]

C=CCOCC(O)CS(=O)(=O)O (stereo unspecified)
inactive: outcome [1] | Potency [2] | outcome [3] | Potency [4] | outcome [7] | Potency [19] | Potency [18] | Potency [20] | Potency [8] | Potency [9] | outcome [10] | max response [11] -7.7% | Potency [12] | Potency [13] | Potency [14] | Potency [15] | Potency [16]

N[C@@H](CS)C(=O)O
inactive: outcome [1] | Potency [2] | outcome [17] | Potency [4] | outcome [7] | Potency [19] | Potency [18] | Potency [20] | Potency [8] | Potency [9] | outcome [10] | max response [11] 9.81% | Potency [12] | Potency [13] | Potency [14] | Potency [15] | Potency [16]

Cc1nc(-c2ccc(OCC(C)C)c(C#N)c2)sc1C(=O)O
inactive: outcome [1] | Potency [2] | outcome [3] | Potency [5] | outcome [7] | Potency [19] | Potency [18] | Potency [20] | Potency [8] | Potency [9] | outcome [10] | max response [11] -0.381% | Potency [13] | Potency [14] | Potency [15] | Potency [16]
active: activity change, positive = activation [6] 18.5% [at 42.5 µM]

CCCCCC[C@@H](CCC)C(=O)O
inactive: outcome [1] | Potency [2] | outcome [3] | Potency [4] | activity change, positive = activation [6] -23% [at 42.5 µM] | outcome [7] | Potency [19] | Potency [18] | Potency [20] | Potency [8] | Potency [9] | outcome [10] | max response [11] 13.8% | Potency [12] | Potency [13] | Potency [15] | Potency [16]

NC(CS)C(=O)O (stereo unspecified)
inactive: outcome [1] | Potency [2] | outcome [3] | Potency [4] | outcome [7] | Potency [18] | Potency [20] | Potency [8] | Potency [9] | max response [11] 1.35% | Potency [12] | Potency [13] | Potency [14] | Potency [15] | Potency [16]
